Here are results for five compounds from PubChem BioAssay.

Active and inactive are the calls of the source.

The test system of assay [1] is PRMT1 (protein arginine N-methyltransferase 1). Put plainly: small molecules binding arginine methyltransferase PRMT1 – biochemical, small-molecule microarray, 635 nm fluorescence, primary screen (AID 1088).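 Further: binding of Prmt1 protein to compounds spotted on small-molecule microarray slides.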 As to conditions: higher = more signal.
A short description of assay [2]: growth effects on S. cerevisiae YJM789 – YJM789 clinical isolate, OD600, 24 h, basal, primary screen (AID 1089).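 Further: growth of clinical yeast isolate S. cerevisiae YJM 789 seeded 1000 cells per well; test concentration not given here.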 The settings on record: higher = more signal, called active from +8 up or from −8 down.
Assay [3] can be described thus: S. pombe growth modifiers, basal conditions – strain 972, OD600, 24 h, no modulator, primary screen (AID 1090).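 Further: basal condition with compound alone and no growth modifier present; test concentration not given here.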 The settings on record: S. pombe 972 growth, higher = more signal, called active from +8 up or from −8 down.
Assay [4] is described as follows: budding yeast growth modifiers under rapamycin – strain BY4716, OD600, 96 h, primary screen (AID 1091). Further: test concentration not given here. The settings on record: S. cerevisiae BY4716 + rapamycin, higher = more signal, called active from +8 up or from −8 down.
The target in assay [5] is Torsin-1A-interacting protein 2 (Homo sapiens) (UniProt Q8NFQ8). Put plainly: small molecules binding lysate-expressed LULL1 – cell lysate, human LULL1 lysate, 635/667 nm fluorescence, primary screen (AID 1092).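 Further: probe is lysate of COS7 cells overexpressing human LULL1; score merges per-feature 667 nm fluorescence with signal-to-noise.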 As to conditions: small-molecule microarray, hLULL1 lysate binding, 635 nm fluorescence; higher = more signal.
Sequence of Torsin-1A-interacting protein 2 (Homo sapiens) (Q8NFQ8 whole entry, looked up): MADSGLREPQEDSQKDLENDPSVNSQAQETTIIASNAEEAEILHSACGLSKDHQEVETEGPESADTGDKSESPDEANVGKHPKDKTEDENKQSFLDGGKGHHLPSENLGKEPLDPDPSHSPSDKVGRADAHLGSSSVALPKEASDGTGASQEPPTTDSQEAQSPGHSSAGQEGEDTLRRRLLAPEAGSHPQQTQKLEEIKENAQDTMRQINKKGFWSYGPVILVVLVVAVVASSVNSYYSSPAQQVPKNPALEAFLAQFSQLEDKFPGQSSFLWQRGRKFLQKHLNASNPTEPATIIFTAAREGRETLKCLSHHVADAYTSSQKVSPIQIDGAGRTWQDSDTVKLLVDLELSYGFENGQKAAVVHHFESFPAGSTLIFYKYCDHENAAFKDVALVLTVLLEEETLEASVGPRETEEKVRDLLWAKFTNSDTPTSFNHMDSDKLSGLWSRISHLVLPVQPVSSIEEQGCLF
Assay [6] is described as follows: optical density change of DRC41 E. coli – strain DRC41, OD650, 24 h, E. coli filamentation project, primary screen (AID 1093).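 Further: MC1000 strain lacking acrAB efflux and sulA so SOS filamentation is blocked; test concentration not given here.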 The settings on record: E. coli DRC41 growth, higher = more signal, called active from +8 up or from −8 down.
Assay [7] can be described thus: probe aLefty2 binding to arrayed compounds – biochemical, biotinylated probe, 635/667 nm fluorescence, primary screen (AID 1094).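 Further: score merges spot fluorescence near 667 nm with spot signal-to-noise ratio.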 As to conditions: small-molecule microarray, higher = more signal.
The subject of assay [8] is Noggin (protein binding on small-molecule microarray). The assay is described as follows: small molecules binding Noggin protein – biochemical, 635/667 nm fluorescence, primary screen (AID 1095).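 Further: score merges 667 nm feature fluorescence with signal to noise over triplicate slides.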 The settings on record: 635 nm fluorescence, higher = more signal.
Assay [9] concerns the target Neurogenic locus notch homolog protein 3 (Homo sapiens) (UniProt Q9UM47). Put plainly: small molecules binding NOTCH3 protein – biochemical, 635/667 nm fluorescence, primary screen (AID 1096). As to conditions: small-molecule microarray, 635 nm fluorescence, higher = more signal.
The nature of assay [10]: probe aEGFR binding to arrayed compounds – biochemical, biotinylated probe, 635/667 nm fluorescence, primary screen (AID 1097).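 Further: probe is a biotinylated anti-EGFR antibody binding compounds printed on slides; score combines fluorescence near 667 nm and signal to noise of each spot.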 As to conditions: small-molecule microarray, higher = more signal.
The subject of assay [11] is Plasmodium falciparum Sir2 (PF13_0152, Sir2A). Put plainly: Plasmodium falciparum Sir2A binding compounds – biochemical, small-molecule microarray, 635 nm fluorescence, primary screen (AID 1098).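 Further: score merges spot fluorescence intensity with its signal-to-noise ratio.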 The settings on record: fluorescence 635 nm, higher = more signal.
The nature of assay [12]: probe aDKK1 binding to arrayed compounds – biochemical, biotinylated probe, 635/667 nm fluorescence, primary screen (AID 1099).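 Further: score merges 667nm spot fluorescence with signal to noise across triplicate slides; reference of the scale not given here.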 As to conditions: small-molecule microarray, higher = more signal.
A short description of assay [13]: probe aCHRDL2 binding to arrayed compounds – biochemical, biotinylated probe, 635/667 nm fluorescence, primary screen (AID 1100). The settings on record: small-molecule microarray, higher = more signal.
A short description of assay [14]: change in splice reporter luminescence, either direction, cell-based, HEK293, spliceosome inhibition project, primary screen (AID 1101).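 Further: HEK293 cells carrying a splicing-competent luciferase reporter gene; test concentration not given here.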 The settings on record: HEK293 splicing luciferase reporter, 24 h, higher = more signal, called active from +8 up or from −8 down.
The target in assay [15] is Fibroblast growth factor 10 (Homo sapiens) (UniProt O15520). Put plainly: compounds binding fibroblast growth factor 10 – biochemical, small-molecule microarray, 635 nm fluorescence, primary screen (AID 1102). The settings on record: FGF10 binding, fluorescence 635 nm, higher = more signal.
Sequence of Fibroblast growth factor 10 (Homo sapiens) (O15520 whole entry, looked up): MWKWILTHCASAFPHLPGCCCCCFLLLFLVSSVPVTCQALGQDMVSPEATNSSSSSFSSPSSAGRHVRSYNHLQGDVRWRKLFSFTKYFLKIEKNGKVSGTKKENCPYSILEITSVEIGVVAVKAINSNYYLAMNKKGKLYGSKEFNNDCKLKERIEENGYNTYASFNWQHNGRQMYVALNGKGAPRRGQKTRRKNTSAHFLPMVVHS
Assay [16] deals with glycogen synthase kinase-3 (GSK3A per assay name; protocol says GSK3B). The assay is described as follows: compounds binding glycogen synthase kinase-3 – biochemical, small-molecule microarray, 635 nm fluorescence, GSK3A, primary screen (AID 1103). Further: the record names both GSK3A and GSK3B. As to conditions: fluorescence 635 nm, higher = more signal.
Assay [17] concerns the target Epidermal growth factor receptor (Homo sapiens) (UniProt P00533). Put plainly: compounds binding epidermal growth factor receptor – biochemical, small-molecule microarray, 635 nm fluorescence, primary screen (AID 1104).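 Further: score merges 667 nm emission intensity with spot signal to noise over triplicate slides.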 The settings on record: EGFR binding, higher = more signal.
For assay [18], the target named is Follistatin-related protein 3 (Homo sapiens) (UniProt O95633). The assay is described as follows: compounds binding follistatin-related protein 3 – biochemical, small-molecule microarray, 635 nm fluorescence, primary screen (AID 1105).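 Further: score merges emission near 667 nm and signal to noise per printed spot across three slides.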 As to conditions: FSTL3 binding, higher = more signal.
Sequence of Follistatin-related protein 3 (Homo sapiens) (O95633 whole entry, looked up): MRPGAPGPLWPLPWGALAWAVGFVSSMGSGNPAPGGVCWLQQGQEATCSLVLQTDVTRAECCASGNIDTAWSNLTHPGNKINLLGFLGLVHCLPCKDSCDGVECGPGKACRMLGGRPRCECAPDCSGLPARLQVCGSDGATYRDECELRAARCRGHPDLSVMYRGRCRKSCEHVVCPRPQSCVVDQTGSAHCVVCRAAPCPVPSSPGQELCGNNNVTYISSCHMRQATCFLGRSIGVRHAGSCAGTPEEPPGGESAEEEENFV
The target in assay [19] is Dickkopf-related protein 1 (Homo sapiens) (UniProt O94907). The assay is described as follows: small molecules binding DKK1 protein – biochemical, small-molecule microarray, 635 nm fluorescence scan, primary screen (AID 1106).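 Further: score merges emission near 667 nm with signal to noise over three replicate slides.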 As to conditions: higher = more signal.
Sequence of Dickkopf-related protein 1 (Homo sapiens) (O94907 whole entry, looked up): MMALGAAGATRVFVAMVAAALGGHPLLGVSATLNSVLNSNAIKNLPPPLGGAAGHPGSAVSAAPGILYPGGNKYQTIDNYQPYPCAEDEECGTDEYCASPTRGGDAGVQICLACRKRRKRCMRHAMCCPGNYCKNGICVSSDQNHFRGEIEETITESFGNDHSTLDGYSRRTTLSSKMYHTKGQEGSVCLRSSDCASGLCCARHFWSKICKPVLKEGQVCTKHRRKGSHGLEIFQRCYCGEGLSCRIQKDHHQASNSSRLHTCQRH
In assay [20] the test system is Inhibin beta A chain (activin A). Put plainly: small molecules binding activin A – biochemical, small-molecule microarray, 635 nm fluorescence scan, primary screen (AID 1107).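 Further: mouse activin A protein probed at 4.33 µg/mL on printed slides; score merges bound-protein fluorescence near 667 nm with spot signal-to-noise.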 The settings on record: INHBA, higher = more signal.

Sequence of Neurogenic locus notch homolog protein 3 (Homo sapiens) (Q9UM47 whole entry, looked up): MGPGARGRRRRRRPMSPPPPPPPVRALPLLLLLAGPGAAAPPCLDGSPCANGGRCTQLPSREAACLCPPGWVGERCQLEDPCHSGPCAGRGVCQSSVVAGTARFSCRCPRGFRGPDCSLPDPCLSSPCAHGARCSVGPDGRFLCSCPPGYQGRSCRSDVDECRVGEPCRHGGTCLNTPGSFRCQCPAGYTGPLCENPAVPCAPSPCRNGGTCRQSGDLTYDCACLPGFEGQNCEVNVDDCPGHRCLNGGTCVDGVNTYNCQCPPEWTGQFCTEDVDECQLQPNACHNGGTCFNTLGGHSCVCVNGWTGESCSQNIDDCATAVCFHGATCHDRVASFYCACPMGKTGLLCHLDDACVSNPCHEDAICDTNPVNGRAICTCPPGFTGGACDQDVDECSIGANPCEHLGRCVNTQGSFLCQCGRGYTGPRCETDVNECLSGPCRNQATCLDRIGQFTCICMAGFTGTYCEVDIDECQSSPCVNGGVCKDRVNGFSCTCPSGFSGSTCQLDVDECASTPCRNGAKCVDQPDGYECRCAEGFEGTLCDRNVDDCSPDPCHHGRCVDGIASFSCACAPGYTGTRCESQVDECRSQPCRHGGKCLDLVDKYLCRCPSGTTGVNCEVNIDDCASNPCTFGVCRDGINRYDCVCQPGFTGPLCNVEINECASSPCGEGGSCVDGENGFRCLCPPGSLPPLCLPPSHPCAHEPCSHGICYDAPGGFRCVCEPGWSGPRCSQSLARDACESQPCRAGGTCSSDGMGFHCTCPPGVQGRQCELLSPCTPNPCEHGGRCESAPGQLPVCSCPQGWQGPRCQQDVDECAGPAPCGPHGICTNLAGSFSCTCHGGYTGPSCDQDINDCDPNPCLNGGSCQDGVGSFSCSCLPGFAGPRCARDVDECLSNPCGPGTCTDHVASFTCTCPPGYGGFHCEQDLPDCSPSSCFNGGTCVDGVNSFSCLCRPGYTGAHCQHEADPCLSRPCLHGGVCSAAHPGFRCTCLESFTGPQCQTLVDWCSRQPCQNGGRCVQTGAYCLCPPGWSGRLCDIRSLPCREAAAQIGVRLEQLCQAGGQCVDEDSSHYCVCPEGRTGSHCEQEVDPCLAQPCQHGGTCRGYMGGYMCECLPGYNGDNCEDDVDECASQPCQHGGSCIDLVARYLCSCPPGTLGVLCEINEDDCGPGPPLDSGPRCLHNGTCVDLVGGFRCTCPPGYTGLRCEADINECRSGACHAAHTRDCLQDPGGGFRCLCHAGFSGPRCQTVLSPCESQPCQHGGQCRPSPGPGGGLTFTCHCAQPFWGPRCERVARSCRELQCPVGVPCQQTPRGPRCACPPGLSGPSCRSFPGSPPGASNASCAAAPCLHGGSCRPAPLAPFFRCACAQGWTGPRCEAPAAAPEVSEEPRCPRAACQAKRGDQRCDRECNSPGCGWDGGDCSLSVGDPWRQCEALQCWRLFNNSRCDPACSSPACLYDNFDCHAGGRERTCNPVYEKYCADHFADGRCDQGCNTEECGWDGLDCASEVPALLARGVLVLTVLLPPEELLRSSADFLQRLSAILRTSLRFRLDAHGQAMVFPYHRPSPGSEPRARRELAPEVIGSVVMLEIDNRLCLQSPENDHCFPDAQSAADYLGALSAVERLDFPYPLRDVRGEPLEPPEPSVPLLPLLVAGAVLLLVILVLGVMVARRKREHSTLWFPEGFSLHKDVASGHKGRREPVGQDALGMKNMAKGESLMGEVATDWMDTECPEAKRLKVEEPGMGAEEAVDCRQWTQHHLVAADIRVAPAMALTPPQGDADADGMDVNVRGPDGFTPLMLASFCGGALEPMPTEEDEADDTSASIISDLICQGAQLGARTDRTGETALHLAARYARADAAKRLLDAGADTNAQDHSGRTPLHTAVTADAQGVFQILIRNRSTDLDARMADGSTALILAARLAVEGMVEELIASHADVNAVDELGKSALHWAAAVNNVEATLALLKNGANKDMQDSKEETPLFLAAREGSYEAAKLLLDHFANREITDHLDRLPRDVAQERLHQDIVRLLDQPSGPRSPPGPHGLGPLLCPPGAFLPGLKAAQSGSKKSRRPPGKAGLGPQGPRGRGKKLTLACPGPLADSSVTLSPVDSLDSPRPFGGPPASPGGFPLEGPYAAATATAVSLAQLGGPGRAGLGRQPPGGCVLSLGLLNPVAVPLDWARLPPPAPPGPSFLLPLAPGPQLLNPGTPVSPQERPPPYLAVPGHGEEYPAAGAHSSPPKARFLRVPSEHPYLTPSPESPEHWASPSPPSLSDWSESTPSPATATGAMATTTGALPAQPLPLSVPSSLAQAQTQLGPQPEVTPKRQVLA
Sequence of Epidermal growth factor receptor (Homo sapiens) (P00533 whole entry, looked up): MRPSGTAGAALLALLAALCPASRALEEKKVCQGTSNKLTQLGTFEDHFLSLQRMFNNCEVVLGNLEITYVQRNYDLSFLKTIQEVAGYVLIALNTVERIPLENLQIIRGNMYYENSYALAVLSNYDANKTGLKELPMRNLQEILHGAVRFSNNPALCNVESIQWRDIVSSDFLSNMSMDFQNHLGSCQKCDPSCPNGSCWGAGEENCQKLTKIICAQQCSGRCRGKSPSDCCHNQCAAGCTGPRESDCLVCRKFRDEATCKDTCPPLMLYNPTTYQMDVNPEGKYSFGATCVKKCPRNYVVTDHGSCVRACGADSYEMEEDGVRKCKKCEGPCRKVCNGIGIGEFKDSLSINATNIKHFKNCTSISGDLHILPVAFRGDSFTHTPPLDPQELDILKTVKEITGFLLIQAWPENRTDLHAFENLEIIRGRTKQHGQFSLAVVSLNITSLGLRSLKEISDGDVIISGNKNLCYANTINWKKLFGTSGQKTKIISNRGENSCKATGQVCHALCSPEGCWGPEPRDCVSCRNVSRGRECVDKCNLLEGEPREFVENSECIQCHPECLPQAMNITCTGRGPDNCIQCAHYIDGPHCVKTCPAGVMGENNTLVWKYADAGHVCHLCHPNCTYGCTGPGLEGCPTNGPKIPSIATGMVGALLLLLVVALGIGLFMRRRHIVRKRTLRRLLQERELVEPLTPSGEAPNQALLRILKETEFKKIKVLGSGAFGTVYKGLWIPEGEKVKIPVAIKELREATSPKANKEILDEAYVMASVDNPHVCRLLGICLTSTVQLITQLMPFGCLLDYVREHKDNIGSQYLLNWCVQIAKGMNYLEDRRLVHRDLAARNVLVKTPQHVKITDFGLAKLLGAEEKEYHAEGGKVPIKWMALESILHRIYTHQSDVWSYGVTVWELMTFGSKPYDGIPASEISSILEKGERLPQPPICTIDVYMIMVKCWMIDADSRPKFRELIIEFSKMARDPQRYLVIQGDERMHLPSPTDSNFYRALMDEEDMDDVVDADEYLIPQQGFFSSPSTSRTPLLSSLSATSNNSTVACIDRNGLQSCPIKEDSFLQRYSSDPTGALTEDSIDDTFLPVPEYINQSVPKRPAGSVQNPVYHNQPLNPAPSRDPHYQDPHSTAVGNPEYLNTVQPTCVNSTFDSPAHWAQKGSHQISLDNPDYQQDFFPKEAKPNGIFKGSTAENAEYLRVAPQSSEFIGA

Take `CCOC(=O)[C@H](Cc1ccccc1)NC(=O)CCC1CC(OC(=O)NCc2cccc3ccccc23)CC2(CCCC(COC(=O)NCc3cccc(C(F)(F)F)c3)O2)O1` (stereo not given in full): the composite z-score was 0.176 in [1]; 1.48 in [5]; -0.217 in assay [7]; 0.0178 in [8]; 0.212 in assay [9]; -0.114 in assay [10]. Further, the composite z-score in assay [11] is 0.532; in assay [12], -0.181; in assay [13], -0.172; in assay [15], 0.152; in assay [16], -0.189; in assay [17], -0.185. Besides, the composite z-score in assay [18] was -0.278; in [19] it was 0.025; in assay [20], -0.151. Moreover, the z-score in assay [2] was 0.655 (inactive); in assay [3], 0.611 (inactive); in [4] it was 1.67 (inactive); in assay [6], -0.353 (inactive); in assay [14], -0.247 (inactive).
With `COc1ccc(O[C@H]2C=C[C@@H](c3ccccc3)O[C@@H]2COC(=O)CCC(C)=NOC(C)CN2CCCc3nc(C)c(C)cc32)cc1` (stereo not given in full), the composite z-score in assay [1] was 1.35; in assay [5] it was 1.36; in assay [7] it was -0.0345; in assay [8], 0.755; in assay [9] it was 1.01; in [10] it was -0.0106. Besides, the composite z-score in assay [11] was 0.817; in [12], -0.176; in assay [13], -0.433; in assay [15] it was 0.753; in assay [16] it was 1.03; in assay [17], 0.517. The composite z-score was 0.889 in assay [18], 0.524 in [19] and 0.465 in assay [20]. The z-score in assay [2] is 0.194 (inactive); in assay [3] it was -0.629 (inactive); in assay [4] it was -0.0642 (inactive); in [6], 1.43 (inactive); in assay [14], 0.063 (inactive).
As for `CCOC(=O)NN=C1C[C@@H](O)[C@@H](O)[C@@H]2[C@@H]3C(=O)N([C@@H](C)c4ccccc4)C(=O)[C@@H]3CC[C@@H]12`, the composite z-score is 1.46 in assay [1]; -0.0284 in assay [5]; -0.113 in assay [7]; 0.797 in [8]; 0.954 in assay [9]; 0.143 in assay [10]. The composite z-score in assay [11] is 0.799; in assay [12] it was -0.315; in assay [13], -0.677; in [15], 0.725; in assay [16] it was 1.12; in [17], 1.09. Besides, the composite z-score amounted to 1.34 in assay [18], 0.867 in [19] and 1.43 in [20]. Besides, the z-score in [2] was -0.707 (inactive); in assay [3], 0.159 (inactive); in [4], -0.231 (inactive); in [6], 0.667 (inactive); in assay [14], 1.31 (inactive).
On to `CO[C@@H]1COC(=O)[C@@H](C)COC(=O)[C@@H](C)NC(=O)CC=C[C@@H]1C`, for which the composite z-score in assay [1] is 1.55; in [5], -0.963; in assay [7], -0.154; in assay [8], 1.6; in assay [9], -0.0403; in assay [10], -0.0041. The composite z-score in assay [11] was 0.155; in assay [12], -0.351; in assay [13] it was -1.08; in assay [15], 1.22; in assay [16] it was 0.571; in [17], 0.318. The composite z-score is 1.33 in assay [18], 1.73 in assay [19] and 0.675 in assay [20]. The z-score in [2] was -2.2 (inactive); in [3], -1.61 (inactive); in [4] it was -2.47 (inactive); in [6] it was -0.801 (inactive); in assay [14], -2.29 (inactive).
Consider `C[n+]1ccc(-c2ccc(CO)cc2)cc1`, for which the composite z-score in [1] was 1.37; in [5] it was -0.202; in assay [7], 0.149; in assay [8], 0.634; in [9] it was 1.06; in assay [10] it was -0.188. Further, the composite z-score in [11] was -1.19; in assay [12] it was 0.116; in [13] it was 0.808; in assay [15], 0.747; in assay [16], -0.435; in assay [17], 1.51. The composite z-score stood at 1.6 in assay [18], 0.953 in assay [19] and 2.16 in assay [20]. The z-score in assay [2] was -1.14 (inactive); in assay [3], -0.902 (inactive); in assay [4] it was 3.9 (inactive); in assay [6] it was 0.917 (inactive); in assay [14], 1.29 (inactive).
